# Source: PubChem BioAssay (several laboratories)
# Hits are enriched below; roughly 1.3% of the tested compounds scored in any of these assays.
# Phagocyt inh = inhibitors of macrophage phagocytosis, primary screen, imaging, J774A.1 cells, IgG beads. J774A.1 macrophage IgG-bead phagocytosis. inhibition, % at 5 µM. hit rate 0.07% among 110,000;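 active means inhibition above the mean of the plate negative controls plus 5 SD, cut at about 13% in these data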;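 further: phagocytic index as fraction of beads internalized from green versus red external bead signal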
# sdo1 growth = growth rescue of sdo1-depleted yeast, primary screen, S. cerevisiae, bone marrow failure model. S. cerevisiae sdo1-depleted JHY4D growth rescue, OD600 30 h; hits give high values; pdr5 snq2 efflux-pump mutant strain. AID 817, 2007. z-score at 10 µM. hit rate 0.21% among 140,000;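 active means z-score above 3 at both the 24 hr and the 30 hr optical density reads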
# Mac1 fbg inh = inhibitors of CD11b/CD18 adhesion to fibrinogen, primary screen, K562 cells, luminescence. Integrin beta-2 (Homo sapiens) + Integrin alpha-M (Homo sapiens), P05107+P11215. ATPlite luminescence; Mn2+ added to activate the integrin. inhibition, % at 10 µM. hit rate 0.54% among 93,000. AID 1497, 2009;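 active means primary inhibition of 50% or more at 10 µM, then 40% or more on retest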
# Target sequence (P05107 whole entry, looked up, other chains not shown): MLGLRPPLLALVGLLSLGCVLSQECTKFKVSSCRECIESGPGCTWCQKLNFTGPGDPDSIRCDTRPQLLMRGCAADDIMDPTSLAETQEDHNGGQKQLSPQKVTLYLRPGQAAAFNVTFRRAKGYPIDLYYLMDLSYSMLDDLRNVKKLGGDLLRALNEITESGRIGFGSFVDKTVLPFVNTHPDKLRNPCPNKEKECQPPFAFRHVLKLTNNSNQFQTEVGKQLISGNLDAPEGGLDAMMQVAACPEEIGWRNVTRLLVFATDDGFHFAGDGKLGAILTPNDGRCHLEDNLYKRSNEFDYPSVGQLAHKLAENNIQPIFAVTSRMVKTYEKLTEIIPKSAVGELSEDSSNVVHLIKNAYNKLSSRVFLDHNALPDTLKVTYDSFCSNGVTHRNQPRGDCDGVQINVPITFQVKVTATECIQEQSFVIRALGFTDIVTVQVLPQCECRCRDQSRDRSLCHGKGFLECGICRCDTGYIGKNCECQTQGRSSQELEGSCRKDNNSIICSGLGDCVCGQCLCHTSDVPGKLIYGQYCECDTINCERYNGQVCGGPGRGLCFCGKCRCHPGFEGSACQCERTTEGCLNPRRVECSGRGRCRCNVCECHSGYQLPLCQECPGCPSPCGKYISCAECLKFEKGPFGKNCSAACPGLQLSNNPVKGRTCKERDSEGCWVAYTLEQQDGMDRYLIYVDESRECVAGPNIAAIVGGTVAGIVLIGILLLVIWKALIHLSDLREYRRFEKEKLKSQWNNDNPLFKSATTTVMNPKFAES
# MRP-1 activ = H69AR viability gain despite doxorubicin, primary screen, MRP-1 activator project, H69AR cells, CellTiter-Glo; viability rescue; viability increase, % at 10 µM; hit rate 0.61% among 140,000; AID 799, 2007;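 active means viability gain under doxorubicin at or above a set limit, the compound median plus 3 SD, cut at about 4.7% in these data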;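 further: MRP-1 overexpressing cells given doxorubicin 25 µM after compound pretreatment; 18-22 h compound pretreatment then 72 h with doxorubicin before readout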
# Mac1 fbg enh = enhancers of CD11b/CD18 adhesion to fibrinogen, primary screen, K562 cells, luminescence; ATPlite luminescence; activation, % at 10 µM; hit rate 0.07% among 93,000; Integrin beta-2 (Homo sapiens) + Integrin alpha-M (Homo sapiens), P05107+P11215; AID 1499, 2009;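 active means 10 µM primary screen giving 50% or more activity, confirmed by 40% or more on retest at that dose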
# MRP reversal = reversal of MRP1-mediated doxorubicin resistance, primary screen, H69AR cells, doxorubicin co-treatment. H69AR cells + 2 uM doxorubicin, CellTiter-Glo, 72 h. differential viability (reversal), % at 10 µM. hit rate 0.04% among 85,000;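 active means viability drop by adding the cancer drug above about 55%, with treated viability meeting a 40% cutoff, limit read from the data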;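 further: larger differential means the compound sensitizes cells more to doxorubicin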
# Numbers stand for hits; . = inactive; / = no result shown; [ ] = another dose, or the depositor's remark.
SMILES,Phagocyt inh,sdo1 growth,Mac1 fbg inh,MRP-1 activ,Mac1 fbg enh,MRP reversal
CCOc1cc2[nH]c(=S)n(CCC(=O)NCc3ccc(OC)cc3)c(=O)c2cc1OCC,.,.,.,.,.,/
S=C(NCc1ccccn1)Nc1cccc(Cl)c1,/,.,/,.,/,/
Clc1ccc(OCCSc2ncccn2)c2ccccc12,.,.,.,5.0,.,.
O=c1c2ccccc2nc(-c2ccc(Cl)c(Cl)c2)n1O,.,.,.,.,.,.
CCOC(=O)c1ccc(N2Cc3ccccc3C2=N)cc1,.,.,.,.,.,/
CSc1cccc(NC(=O)CN(c2cc(C)ccc2C)S(C)(=O)=O)c1,.,.,.,.,.,.
Cc1cccc(-c2cc3nc(C)cc(N4CC(C)CC(C)C4)n3n2)c1 (configuration not stated),/,.,/,5.1,/,.
CCOc1cccc(-c2nn3c(-c4ccco4)nnc3s2)c1,.,.,.,.,.,.
Cc1ccc(-c2nc(-c3ccccc3)no2)c(Cl)c1,.,.,104,.,.,.
N#Cc1nc(COc2ccc(F)cc2)oc1N1CCC(Cc2ccccc2)CC1,.,.,.,5.3,.,.
O=C(Nc1nnc(-c2cccs2)o1)c1cccc(C(F)(F)F)c1,.,.,72.3,.,.,.
Cc1ccc(-c2nc3ccc(NS(=O)(=O)c4ccccc4)cc3[nH]2)o1,142.8,.,.,.,.,.
Cc1ccc(CSc2nc3ccncc3[nH]2)cc1,.,.,101,.,.,.
COCCn1c(SCCCC(=O)c2ccc(Br)cc2)nnc1-c1ccncc1,.,.,68.8,.,.,.
CNc1oc(-c2ccccc2Cl)nc1P(=O)(c1ccccc1)c1ccccc1,.,.,/,4.7,/,/
Brc1ccc(-c2nnc3n2CCCCC3)cc1,.,.,.,.,.,.
COc1cc(CN(C)CC(=O)c2[nH]c(C)c(C(C)=O)c2C)ccc1OC(F)F,/,.,74.1,.,.,/
Cc1ccc(-c2nc3sc4c(c3c(=O)n2N)CC(C)(C)OC4)cc1,.,.,.,.,.,.
CCCCOC(=O)CSc1n[nH]c(=O)[nH]c1=O,.,.,.,.,.,.
CC(C)Cn1c(N)c(C(=O)COC(=O)c2cc(-c3ccccc3)nc3ccccc23)c(=O)n(C)c1=O,/,.,/,.,/,/
CN(C)CCCNCC(=O)Nc1ccccc1N1CCOCC1,.,.,.,.,.,/
COc1ccc(CNC(=O)CCCCCn2c(SCC#N)nc3cc4c(cc3c2=O)OCO4)cc1,.,.,.,.,.,.
O=C1C2CCCN2c2ccc(S(=O)(=O)N3CCOCC3)cc2N1Cc1cccc(C(F)(F)F)c1 (configuration not stated),.,.,.,.,142.2,/
COc1ccc(C)cc1NC(=O)CN(C)S(=O)(=O)c1cnc[nH]1,.,.,.,.,.,.
Brc1ccc(OCc2nnc3n2CCC3)cc1,.,.,.,7.0,.,/
SMILES,Phagocyt inh,sdo1 growth,Mac1 fbg inh,MRP-1 activ,Mac1 fbg enh,MRP reversal
O=C(Nc1nc(-c2ccc(Oc3ccccc3)cc2)cs1)C1=COCCO1,.,.,/,7.1,/,/
CC1(C)Cc2c(sc3nnn(Cc4ccc(Cl)cc4)c(=O)c23)CO1,37.6[artifact],.,/,7.4,/,/
CN(CC(=O)O)S(=O)(=O)c1cc(Cl)ccc1Cl,.,.,.,.,.,.
Cn1c(SCc2nc(-c3ccccc3)no2)nnc1-c1ccco1,/,.,/,.,/,.
O=C(NNC1=C(C(=O)C(F)(F)F)CCC1)c1ccc(Cl)cc1,.,.,95.8,6.4,.,.
O=C(NNC(=S)Nc1cccc(C(F)(F)F)c1)c1cccc(Cl)c1,.,.,/,.,/,/
Cc1ccc(NC2=CC(=O)CC(c3ccc(Cl)cc3)C2)cc1 (configuration not stated),.,.,/,4.7,/,/
CNc1sc(C(=O)c2cccs2)c(N)c1-c1nc2ccccc2s1,.,.,.,9.0,.,.
CN(CC(=O)N1CCCC1)S(=O)(=O)c1cc(Cl)ccc1Cl,25.2[artifact],.,.,.,.,.
O=C(Nc1ccccc1N1CCN(C(=O)c2ccc(Cl)cc2)CC1)c1ccc(Br)cc1,.,.,.,.,.,.
Cn1c(SCCCC(=O)c2ccc(F)cc2)nnc1-c1ccncc1,.,.,.,.,.,.
NC(=O)C1(N2CCCCC2)CCN(C(=O)c2cccn3c(=O)c4cc(Cl)ccc4nc23)CC1,.,.,.,5.6,.,.
O=c1c2ccc(Cl)cc2nc(-c2cccc(C(F)(F)F)c2)n1O,.,.,69.1,.,.,/
CCOc1ccccc1NC(=O)C1CCN(S(=O)(=O)c2cccc3cccnc23)CC1,.,.,.,.,.,.
O=C(Nc1nnc(COc2ccc(Cl)cc2)s1)C1CCCO1 (configuration not stated),.,.,.,8.9,.,.
Cc1cc(N/N=C/c2ccc(O)cc2O)nc(-n2nc(C)cc2C)n1,.,.,/,5.3,/,/
COc1ccccc1NC(=O)c1sc2nc(Cc3ccccc3)cc(C(F)(F)F)c2c1N,.,.,.,.,.,/
COc1cccc(/C=C2/SC(=S)N(CC(=O)Nc3nnc(C)s3)C2=O)c1,/,.,/,8.8,/,/
CCOc1cccc2cc(-c3csc(NC(=O)CCC(=O)N4CCN(C)CC4)n3)c(=O)oc12,/,/,/,/,/,.
COc1ccc2c(c1)nc(SCC(=O)c1cccs1)n2C,/,.,/,.,/,/
Cc1cccc(-c2cc3nc(C)cc(NCCCN(C)C)n3n2)c1,.,.,.,.,.,.
CC(C)(C)C(=O)Nc1ccc(-c2cn3ccsc3n2)cc1,.,.,61.1,.,.,.
O=C(Nc1nnc(SCc2ccc(Cl)cc2)s1)C1CCCO1 (configuration not stated),.,.,.,.,.,.
CC(C)NC(=O)[C@@H]1C[C@@]1(C)[C@@H](NC(=O)OCc1ccccc1)c1ccccc1,/,.,/,.,/,/
COc1ccc(C(=O)Nn2cnnc2)c(OC)c1,.,.,.,.,.,.
CC(C)CCn1c(=O)c2ccccc2n2c(COC(=O)c3ccc(S(=O)(=O)N(C)C)cc3)nnc12,.,/,.,/,.,.
CCOC(=O)c1ccc(Oc2nc(NC(C)(C)C)nc(N(C)C)n2)cc1,.,.,.,7.0,.,.
